Rows were chosen to be rich in hits. Some 1.6% of all compounds tested hit in one or more screens of this group.
KCNQ2 enhance: enhances the rat KCNQ2 potassium channel; CHO-K1 KCNQ2, FluxOR thallium flux fluorescence; stronger effect = higher value; 0.54% of 310,000 active; B-score at 10 µM; AID 2239; O88943;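 active means fluorescence ratio B-score at least 3 SD of library B-scores, with initial fluorescence B-score within 3 of them, cut at about 5.3 in these data; same plate scores as AID 2156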;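 further: B-score of peak minus minimum over baseline fluorescence ratio after K+ and Tl+ stimulus; positive B-score means potentiation of KCNQ2 with more thallium influx and brighter signal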
Target sequence (O88943 whole entry, looked up): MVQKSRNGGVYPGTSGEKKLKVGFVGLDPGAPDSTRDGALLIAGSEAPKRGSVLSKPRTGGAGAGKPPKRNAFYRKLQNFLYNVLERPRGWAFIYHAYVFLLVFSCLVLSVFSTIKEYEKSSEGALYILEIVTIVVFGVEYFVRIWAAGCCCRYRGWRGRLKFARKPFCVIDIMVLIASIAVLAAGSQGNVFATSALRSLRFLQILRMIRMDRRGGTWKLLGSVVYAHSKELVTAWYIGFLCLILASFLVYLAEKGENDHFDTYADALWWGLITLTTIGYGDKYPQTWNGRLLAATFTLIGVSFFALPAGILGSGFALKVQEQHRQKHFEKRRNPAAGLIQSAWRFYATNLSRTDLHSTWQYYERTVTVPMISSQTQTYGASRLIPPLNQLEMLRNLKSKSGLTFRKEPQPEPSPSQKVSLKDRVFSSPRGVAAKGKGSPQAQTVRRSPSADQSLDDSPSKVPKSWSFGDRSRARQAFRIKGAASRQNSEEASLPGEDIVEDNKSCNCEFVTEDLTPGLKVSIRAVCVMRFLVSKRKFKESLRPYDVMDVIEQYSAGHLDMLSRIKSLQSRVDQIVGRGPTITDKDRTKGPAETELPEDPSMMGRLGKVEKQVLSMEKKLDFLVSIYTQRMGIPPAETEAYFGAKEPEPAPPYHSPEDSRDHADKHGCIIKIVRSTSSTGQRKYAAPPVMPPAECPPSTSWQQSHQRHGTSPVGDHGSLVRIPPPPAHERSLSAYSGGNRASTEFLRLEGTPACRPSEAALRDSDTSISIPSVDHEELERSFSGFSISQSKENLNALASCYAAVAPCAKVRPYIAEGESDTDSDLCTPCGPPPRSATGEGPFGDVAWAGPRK
KCNQ2 block: inhibitors of rat KCNQ2 potassium channel. B-score at 10 µM. AID 2156. 1.1% of 310,000 active. CHO-K1 KCNQ2, FluxOR thallium flux, 20 min; stronger effect = lower value. O88943;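 active means fluorescence ratio B-score at most minus 3 library SDs, with starting brightness B-score within 2 library SDs, cut at about -5.5 in these data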
* = called active by the depositor; i = inactive; / = no result shown.

SMILES | KCNQ2 enhance | KCNQ2 block
CCCCCCOC1(c2ccccc2)OC(=O)c2ccccc21 (configuration not stated) | / | i
CN(C)S(=O)(=O)c1ccc(NC(=O)CN2CCC(Cc3ccccc3)CC2)cc1 | 4.32 | i
CC(C)S(=O)(=O)C1=NSC2=NC(=O)/C(=C\c3ccc(-c4ccccc4)o3)C(=N)N21 | -5.94 | -5.94*
c1cc(CNC2C3CC4CC(C3)CC2C4)ccn1 (configuration not stated) | 0.08 | i
COc1ccc(OC)c(C(=O)CSc2nnc(Cc3cccs3)n2CCc2ccccc2)c1 | -7.07 | -7.07*
O=C1Cc2ccccc2C(c2ccc(Br)cc2)N1 (configuration not stated) | -6.27 | -6.27*
O=C(C1CC(=O)N(c2ccccc2)C1)N1CCC(c2nc3ccccc3[nH]2)CC1 (configuration not stated) | 0.03 | i
COC(=O)c1ccc(Oc2nc(NC(C)C)nc(NC(C)C)n2)cc1 | / | i
Cc1cc(Cl)ccc1OCC(=O)NCCCCc1ccccc1 | -6.32 | -6.32*
CCOC(=O)c1c(C=O)c(C)n(Cc2ccc(C)cc2)c1C | / | i
CCn1ccnc1CN(C)Cc1cn(-c2ccc(C)cc2)nc1-c1ccc(F)cc1 | / | i
O=C1CC(=C(c2ccccc2)c2ccccc2)C(=O)N1CCN1CCN(c2cccc(Cl)c2)CC1 | -5.63 | -5.63*
COc1cc2nc(CC(C)C)n(NC(=O)c3ccccc3Br)c(=O)c2cc1OC | / | i
CC(C)C(=O)N1CCN(c2ccccc2NC(=O)c2cccc(Cl)c2)CC1 | -6.58 | -6.58*
Cc1cc(C)c2[nH]c(=O)c(C(c3nnnn3CC3CCCO3)N3CCCC(C)C3)cc2c1 (configuration not stated) | -5.61 | -5.61*
Cc1ccccc1-c1nc(C(=O)NCC2CCCO2)cc2c1[nH]c1ccccc12 (configuration not stated) | / | i
CCN(CC)c1ccc(NC(=O)C2=CCN(S(=O)(=O)c3ccc(F)cc3)CC2)c(C)c1 | 7.08* | i
CC(=O)Nc1cccc2c1C(=O)N(c1cccc(OC(C)=O)c1)C2=O | / | i
Cc1cccc(NC(=S)NNC(=O)c2cc3c(s2)CCC(C)C3)c1C (configuration not stated) | 8.53* | i
COc1ccc(C2=Nc3ccc(Br)cc3C(c3ccccc3)N2CC(=O)NN)cc1 (configuration not stated) | 7.81* | i
O=C(NC(=S)Nc1nc(-c2ccccc2)cs1)c1cccs1 | 7.9* | i
COc1cccc(-c2cc(C(=O)NCC3CCCO3)c3cc(C)cc(C)c3n2)c1 (configuration not stated) | / | i
Cc1nnsc1C(=O)NC(=O)Nc1ccc(F)c(Cl)c1 | 1.13 | i
CC(NS(=O)(=O)c1ccc2c(c1)OCCO2)c1ccccc1 (configuration not stated) | 0.93 | i
NN=C(c1cccc([N+](=O)[O-])c1)c1cccc([N+](=O)[O-])c1 | / | i
SMILES | KCNQ2 enhance | KCNQ2 block
CC1Cc2ccccc2N1C(=O)CCN1C(=O)C2C3C=CC(C3)C2C1=O (configuration not stated) | 0.21 | i
COc1ccc(C(CNC(=O)c2oc3ccc(C)cc3c2C)N2CCCCC2)cc1 (configuration not stated) | / | i
O=C(COc1cccc(Br)c1)NN=C1c2ccccc2-c2ccccc21 | / | i
CCCCNC(=O)Cn1c2c(c(-c3ccccc3Cl)cc1=O)CCC2 | 0.07 | i
Clc1ccc(CSc2snnc2-c2ccccc2)cc1 | / | i
COc1ccc(-n2cc(-c3ccccc3)c3c(NN4CCOCC4)ncnc32)cc1 | -5.61 | -5.61*
COc1ccc(Br)cc1/C=C/C(=O)NC(=S)Nc1ccc(CN2CCOCC2)cc1 | -6.33 | -6.33*
CC(C(=O)Nc1ccccc1Oc1ccccc1)c1ccccc1 (configuration not stated) | 8.9* | i
CCc1nc(N2CCN(Cc3ccc4c(c3)OCO4)CC2)c2oc3ccccc3c2n1 | -6.48 | -6.48*
CCN1CCN(S(=O)(=O)c2ccc(-c3cc(C)no3)s2)CC1 | 0.1 | i
CCC(=O)N(CCC(c1ccco1)c1ccccc1OC)Cc1cccs1 (configuration not stated) | / | i
Cc1ccc(C)c2[nH]c(=O)c(C(c3nnnn3CCc3ccccc3)N3CCOCC3)cc12 (configuration not stated) | -5.98 | -5.98*
O=C(NNC(=S)NCc1ccccc1)c1ccc(Br)o1 | / | i
CCOC(=O)Cc1csc(NC(=O)Cc2ccc(Br)cc2)n1 | 2.15 | i
O=C(CC1SC(=Nc2ccccc2)N(CCc2ccccn2)C1=O)Nc1ccc(F)cc1 (configuration not stated) | 0.03 | i
CN(Cc1ccccc1)C(=S)NC(=O)c1ccc(-c2ccccc2)cc1 | 7.12* | i
COC1=CC(=O)C(O)=C(CCCCCCC/C=C/CCCCCCCC2=C(O)C(=O)C=C(OC)C2=O)C1=O | -6.64 | -6.64*
CCCc1nnc(NC(=O)CCC(=O)NCc2ccccc2OC)s1 | / | i
O=C(Cc1nc2ccccc2[nH]1)c1ccc(Cl)cc1 | / | i
COc1cccc(CNC(=O)N2CCN(c3ccccc3Cl)CC2)c1 | 0.46 | i

Assay outcomes from PubChem BioAssay.
